These results are taken from PubChem BioAssay (NCI).

SMILES strings stand for the structures. This is part of a sample that, as a whole, favours compounds with a hit. Of some 83,000 tested, about 20% had one in any assay.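 How to read the values: 0–100, growth inhibition (40 = 60% inhibited); 0, no net growth; -100 to 0, cell death (-40 = 40% of starting cells died; -100 = all dead).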 A number with no mark means an inactive call. Active and inactive are the calls of the source. Rule for the calls: active = growth percent below 10; inactive = the rest.

This experiment concerns HL-60(TB) leukemia. In words: NCI-60 one-dose screen, 48 h (100 = growth as untreated, 0 = no growth, -100 = all killed). The following applies: 10 µM unless noted.
As to `COc1ccc(C2(SCCNCc3cc(N(C)C)ccn3)c3ccccc3C=Cc3ccccc32)cc1`, the growth is -21.8% (active).
Next, `CO[C@@H]1CSS[C@H]1Cn1nc(-c2ccc(Oc3ccccc3)cc2)c2c(N)ncnc21`: 25.8%; `CS(=O)(=O)Nc1cncc(-c2ccc3ncnc(NCc4ccccc4)c3c2)c1`: 54.6%; `COc1ccc(/C(CSc2nnc(-c3c[nH]c4ccccc34)n2-c2ccccc2)=N/O)cc1`: 3.87% (active).
Next, `CN(C)CCCc1ccc(Nc2cnn(C)c(=O)c2Cl)cc1`: 81%; `CC(C)(C)C(=O)C1CC(C#N)=C2C=Cc3c(ccc4ccccc34)N21` (centres undefined): 108%.
On to `CC(=O)Nc1ccc(-c2cn(-c3cccc(C(=O)Nc4cc(CN5CCOCC5)cc(C(F)(F)F)c4)c3)nn2)cn1`, for which the growth was -54.3% (active).
For `COc1cc(C2CC(c3cc(OC)c(OC)c(OC)c3)=Nc3c(N)nc(N)nc3N2)ccc1Oc1nc(NCCO)nc(N2CCOCC2)n1` (centres undefined), the growth was 91.9%.
The result for `Cc1cc(C(NC(=O)CCCCCNc2cccc3c2C(=O)N(C2CCC(=O)CC2=O)C3=O)c2cccc(N(C)C)c2)c(O)c2ncccc12` (centres undefined) reads -15.3% (active); that for `O=C(CSc1nnc(-c2c[nH]c3ccccc23)n1-c1ccccc1)Nc1ccc(C(=O)/C=C/c2ccc(Cl)cc2)cc1`, 66.8%.
The result for `COc1ccc(-c2cc(-c3cc(C(=O)c4ccccc4)n4ccc(C)cc34)nc(N)c2C#N)cc1` reads 99.7%.
Next, `COc1ccc(C2=NN(C(C)=O)C(c3ccc(OCc4ccc(Cl)cc4)c(OC)c3)C2)cc1OC` (centres undefined): 34.6%.
`CC(=O)Nc1ccc(-c2cn(-c3cccc(C(=O)Nc4cccc(OC(F)(F)F)c4)c3)nn2)cn1`: the growth is 95.1%.
In the case of `O=C(/C=C/c1ccc(-c2ccccc2)cc1)c1nc2ccccc2n1Cc1ccc(Br)cc1`, the growth was 35.3%.
With `Cc1ccc2c(N)c(C(=O)Nc3ccc(-c4ccccc4)cc3)sc2n1`, the growth was 38.7%.
Consider `COc1ccc(C(=O)/C=C/c2cc(C(F)(F)F)cc(C(F)(F)F)c2)cc1S(N)(=O)=O`, for which the growth was 2.43% (active).
The result for `COc1cc(NC(=O)C(C)C)ccc1C(=O)NC(=S)Nc1ccc(S(N)(=O)=O)cc1` reads 92.5%; that for `COc1ccc(NC(=O)CSc2nnc(-c3ccc(-c4nc5ccccc5[nH]4)cc3)o2)cc1`, 43.5%.
Next, `COc1ccc(/C=C/c2nc3ccccc3c(=O)n2CC(=O)Nc2ccc(Cl)cc2)cc1`: 96.2%.
Take `O=C(N/N=C/c1ccc(-c2cccc([N+](=O)[O-])c2)s1)c1[nH]c2ccc(Br)cc2c1-c1ccccc1`: the growth was 81.4%.
The result for `COc1ccc(-c2ccc(SCC(=O)Nc3ccc(C#N)cc3)nn2)cc1` reads 95.8%; that for `Cn1cc(-c2cc(N)n3nc(-c4c[nH]c5ccccc45)cc3n2)c2cc(F)ccc21`, 7.1% (active).
Next, `Cc1cccc(C)c1Nc1nnc(-c2c[nH]c3ccccc23)o1`: 97.2%; `CC(C)(C)Nc1nc2cc(Cl)c(Cl)cc2nc1S(C)(=O)=O`: 36.8%.
The result for `COc1cc(C2CC(c3cc(OC)c(OC)c(OC)c3)=NN2C(C)=O)ccc1OCc1ccccc1` (centres undefined) reads 21.5%; that for `COc1c(F)ccc(C(=O)Nc2ccc3nc(NC(=O)C4CCCN(S(=O)(=O)c5ccc(Br)s5)C4)sc3c2)c1F` (centres undefined), 80.6%.
`N#Cc1c(-c2ccc(Br)cc2)nc2n[nH]c(-c3ccc(Br)cc3)c2c1-c1ccc(C(F)(F)F)cc1`: the growth was -26.2% (active).
`O=C(COc1ccc(NC(=O)Nc2ccc(Cl)c(Cl)c2)cc1)N=Nc1c(O)[nH]c2ccc([N+](=O)[O-])cc12`: the growth was 92.4%.
The result for `O=C(c1ccccc1)c1ccc2nc(-c3cccc(Cl)c3)[nH]c2c1` reads 97.6%; that for `CN(C)CCNC(=O)OCCCCOc1cc(O)c2c(=O)cc(-c3ccccc3)oc2c1`, -61.6% (active).
Next, `COc1ccc(C(=O)/C=C/c2ccc(Cl)c(C(F)(F)F)c2)cc1S(N)(=O)=O`: 6.1% (active); `CN(C)c1nc(NCCNS(=O)(=O)c2ccc(C3=Nc4c(N)nc(N)nc4NC(c4ccc(Cl)cc4)C3)cc2)nc(Nc2ccc(F)cc2)n1` (centres undefined): -13.8% (active); `Cc1nc(Nc2ncc(C(=O)Nc3c(C)cccc3Cl)s2)cc(N2CCN(CCCNC(=O)COc3ccc(C4CCC(=O)NC4=O)cc3)CC2)n1` (centres undefined): 76.3%.
Next, `COc1ccc2c(c1)C(=O)N(C)C2C1c2c(cc3c(c2OC)OCO3)CCN1C` (centres undefined): -6.5% (active).
